Source: PubChem BioAssay (NCATS)
Inconclusive results are not listed. The source made the active and inactive calls. Unless noted, calls follow the shape of the dose curve; as a rule, active = well fitted curve in the direction sought with a large enough effect; inconclusive = small, poorly fitted or top-dose-only effect, or another doubt; inactive = no such curve, though single readings can be large; an effect the other way counts as inactive or inconclusive. Residues, ends and D or L forms follow the SMILES beside them. *: point of attachment. Cbz = O=C(OCc1ccccc1)*

How the values were obtained:
[1] = target: T1, Hexokinase-4 (Homo sapiens) + Glucokinase regulatory protein (Homo sapiens) (UniProt P35557+Q14397); assay: qHTS assay for inhibitors of recombinant human GCK-GKRP interaction: Diaphorase-coupled assay (AID 743205)
T1 sequence (P35557 whole entry, looked up): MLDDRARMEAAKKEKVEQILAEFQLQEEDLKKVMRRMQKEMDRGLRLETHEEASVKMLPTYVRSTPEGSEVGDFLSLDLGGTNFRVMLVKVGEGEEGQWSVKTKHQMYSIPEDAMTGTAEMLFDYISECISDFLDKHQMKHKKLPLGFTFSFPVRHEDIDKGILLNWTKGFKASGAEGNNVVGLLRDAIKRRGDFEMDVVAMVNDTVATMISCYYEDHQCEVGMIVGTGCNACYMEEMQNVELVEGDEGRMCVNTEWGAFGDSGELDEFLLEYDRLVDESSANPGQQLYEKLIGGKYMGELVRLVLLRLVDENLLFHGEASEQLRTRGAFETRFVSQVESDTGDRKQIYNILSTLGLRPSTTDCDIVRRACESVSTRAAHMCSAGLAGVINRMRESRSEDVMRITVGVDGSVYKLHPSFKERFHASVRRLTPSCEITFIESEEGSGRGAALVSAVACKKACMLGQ
T1 sequence (Q14397 whole entry, looked up): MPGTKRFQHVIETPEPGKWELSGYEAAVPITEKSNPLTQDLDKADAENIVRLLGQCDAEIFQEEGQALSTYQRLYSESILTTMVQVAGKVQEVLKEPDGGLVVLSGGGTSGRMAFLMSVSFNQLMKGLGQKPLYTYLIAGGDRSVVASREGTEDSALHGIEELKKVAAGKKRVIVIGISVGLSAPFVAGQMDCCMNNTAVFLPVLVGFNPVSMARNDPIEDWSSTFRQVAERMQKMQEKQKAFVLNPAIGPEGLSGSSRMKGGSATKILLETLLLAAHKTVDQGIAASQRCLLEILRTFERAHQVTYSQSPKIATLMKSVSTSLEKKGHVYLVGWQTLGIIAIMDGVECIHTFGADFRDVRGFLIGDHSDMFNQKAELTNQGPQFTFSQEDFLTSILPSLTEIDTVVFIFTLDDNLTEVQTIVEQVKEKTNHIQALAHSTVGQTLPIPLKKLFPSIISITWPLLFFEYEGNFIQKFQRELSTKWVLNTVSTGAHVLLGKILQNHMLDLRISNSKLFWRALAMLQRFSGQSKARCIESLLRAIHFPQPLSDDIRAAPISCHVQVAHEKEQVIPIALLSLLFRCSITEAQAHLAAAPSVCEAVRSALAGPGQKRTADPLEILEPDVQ
How it was run: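 A kinetic fluorescence read (Ex 525/Em 590 nm, every minute for 30 minutes) tracked resorufin from a G6PDH-diaphorase coupled GCK reaction. It contained 10 nM GST-GCK, 10 nM FLAG-GKRP, 5 mM glucose, 0.4 mM ATP in Hepes pH 7.6. Normalized to with/without-enzyme DMSO controls.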

[2] = target: T1, Hexokinase-4 (Homo sapiens) + Glucokinase regulatory protein (Homo sapiens); assay: qHTS assay for inhibitors of recombinant human GCK-GKRP interaction: ADP-Glo assay (AID 743206);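 also: plate controls were DMSO plus enzyme for no effect and no enzyme for full effect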
How it was run: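 GST-GCK and FLAG-GKRP (15 nM each in the dispensed mix, with 2 uM S6P) react with 0.4 mM ATP and 5 mM glucose (final) in Hepes pH 7.6 for 60 min at room temperature. ADP is measured by ADP-Glo luminescence.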

[3] = qHTS Assay for Identifying Gametocytocidal Compounds (AID 743244);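 also: % is scaled to controls: 0 for no effect and ±100 for the full control effect; actives lower the fluorescent signal which means gametocytes are killed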; conditions: P. falciparum 3D7 stage III-V gametocytes, alamarBlue, 72 h; max response: hits give low values
How it was run: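 Compounds are pinned into medium, gametocytes (stage III–V, 3D7, 20,000 cells/well) added, and plates held 72 h at 37 °C in 5% CO2. AlamarBlue follows for 24 h before fluorescence reading.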

[4] = qHTS assay for measurement of the activity of small molecule inhibitors on Zika virus induced Caspase-3 activity in human iPSC derived neural progenitor cells (hNPCs) (AID 1224857); also: % of control where 0% means no effect; nearly all actives have a fitted effect of over 65% in size
How it was run: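 Pretreat hNPCs with compound 1 h; infect ZIKV 2 FFU/cell; 6 h 37 C, 5% CO2; Caspase-Glo 3/7, 30 min RT; luminescence; normalize to no-virus and virus-only wells.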

[5] = qHTS assay for measurement of the activity of small molecule inhibitors on Zika virus induced Caspase-3 activity in human astrocytoma cells (AID 1224859);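 also: plate controls were ZIKV-infected untreated cells for no effect and uninfected cells for full effect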
How it was run: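 Human SNB-19 astrocytoma cells in RPMI 1640 with 10% FBS receive compound one hour ahead of Zika virus at 2 FFU/cell. After 6 h infection, caspase-3/7 activity is detected by Caspase-Glo luminescence.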

[6] = Natriuretic polypeptide receptor (hNpr1) antagonism - Pilot counterscreen GloSensor control cell line (AID 1347045; calls by dose curve; also: potency is read from the fitted curve at half-maximal effect; as to activity change, negative = inhibition: series mostly up to about 38 µM; % is scaled to controls: 0 for no effect and ±100 for the full control effect)
How it was run: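 HEK293 cGMP GloSensor cells preloaded 2 h with 2% GloSensor reagent, then compound 30 min before baseline luminescence read. Stimulated with 50 uM sodium nitroprusside, 20 min at room temperature, then read again; counterscreen for Npr1 antagonism.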

[7] = target: Atrial natriuretic peptide receptor 2 (Homo sapiens) (UniProt P20594); assay: Natriuretic polypeptide receptor (hNpr2) antagonism - Pilot subtype selectivity assay (AID 1347050; calls by dose curve; also: % is scaled to controls: 0 for no effect and ±100 for the full control effect)
Sequence of Atrial natriuretic peptide receptor 2 (Homo sapiens) (P20594 whole entry, looked up): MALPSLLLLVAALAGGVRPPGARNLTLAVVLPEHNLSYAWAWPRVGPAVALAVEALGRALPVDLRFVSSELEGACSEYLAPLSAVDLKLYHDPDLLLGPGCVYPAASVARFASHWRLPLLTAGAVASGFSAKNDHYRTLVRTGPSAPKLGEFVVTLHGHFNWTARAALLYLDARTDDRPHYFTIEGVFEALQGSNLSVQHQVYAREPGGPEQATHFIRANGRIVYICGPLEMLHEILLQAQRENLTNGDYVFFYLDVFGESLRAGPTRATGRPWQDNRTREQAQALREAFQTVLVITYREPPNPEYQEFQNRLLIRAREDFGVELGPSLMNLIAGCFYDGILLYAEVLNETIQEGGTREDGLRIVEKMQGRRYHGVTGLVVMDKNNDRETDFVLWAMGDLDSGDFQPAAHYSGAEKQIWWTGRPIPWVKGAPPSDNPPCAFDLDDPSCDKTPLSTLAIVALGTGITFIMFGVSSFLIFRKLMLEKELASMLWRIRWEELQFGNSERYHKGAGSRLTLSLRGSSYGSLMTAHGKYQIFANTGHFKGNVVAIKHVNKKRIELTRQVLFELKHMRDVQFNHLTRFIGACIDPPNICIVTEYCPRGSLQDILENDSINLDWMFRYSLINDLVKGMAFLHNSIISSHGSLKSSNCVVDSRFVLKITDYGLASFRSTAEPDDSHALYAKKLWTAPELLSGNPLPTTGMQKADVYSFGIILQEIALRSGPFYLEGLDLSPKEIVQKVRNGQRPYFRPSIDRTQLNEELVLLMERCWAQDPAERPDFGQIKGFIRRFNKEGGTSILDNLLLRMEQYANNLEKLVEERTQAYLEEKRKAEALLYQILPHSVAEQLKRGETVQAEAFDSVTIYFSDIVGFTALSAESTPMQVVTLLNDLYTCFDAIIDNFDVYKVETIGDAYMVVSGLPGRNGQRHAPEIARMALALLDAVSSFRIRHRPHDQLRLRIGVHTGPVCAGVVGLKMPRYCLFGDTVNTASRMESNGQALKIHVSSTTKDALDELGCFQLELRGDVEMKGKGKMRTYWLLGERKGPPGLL
How it was run: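 HEK293 cells expressing hNpr2 and a GloSensor cGMP luciferase sensor, 1500/well, preloaded 2 h with 2% GloSensor reagent, compound 30 min, then 1 nM hNppC for 20 min. Antagonism from luminescence after versus baseline pre-read; LOPAC in 1:5 titrations.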

[8] = target: T1, Hexokinase-4 (Homo sapiens) + Glucokinase regulatory protein (Homo sapiens); assay: qHTS assay for inhibitors of recombinant human GCK-GKRP interaction: HTRF assay (AID 743207);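 also: 0% = DMSO with GCK present and -100% = DMSO wells lacking GCK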
How it was run: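 After 60 min equilibration at room temperature with anti-FLAG XL665 and anti-GST antibodies, FRET ratio (665/615 nm, excitation 320 nm) was read. Proteins: GST-GCK and FLAG-GKRP, each 5 nM, plus 2 uM S6P, pH 7.1 buffer; GCK-free wells define minimum signal.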

[9] = qHTS assay for cell viability of HEK293 cells (AID 743288); conditions: ATP luminescence (CellTiter-Glo), 18 h; max response: hits give low values; also: % is scaled to controls: 0 for no effect and ±100 for the full control effect; nearly all actives have a fitted effect of over 50% in size
How it was run: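 Total intracellular ATP, measured with a luciferase-coupled reagent, indicates the number of viable HEK293 cells. Exposure to test chemicals lasts 18 h at 37 C in 1,536-well format at 2,000 cells/well.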

[10] = qHTS assay for cell viability of the p53RE-bla HCT-116 cell line (AID 743292); also: % is scaled to controls: 0 for no effect and ±100 for the full control effect; nearly all actives have a fitted effect of over 55% in size
How it was run: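 CellSensor p53RE-bla HCT-116 cells, 4,000/well, preincubated 5 h at 37 C, then exposed to compounds in DMSO for 16 h at 37 C. Viability read as CellTiter-Glo luminescence (intracellular ATP) after 30 min at room temperature.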

[11] = target: Atrial natriuretic peptide receptor 1 (Homo sapiens) (UniProt P16066); assay: Natriuretic polypeptide receptor (hNpr1) antagonism - Pilot screen (AID 1347049; calls by dose curve;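 also: agonist-evoked cGMP luminescence read 20 min after hNppA addition; series mostly up to about 58 µM; % is scaled to controls: 0 for no effect and ±100 for the full control effect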)
Sequence of Atrial natriuretic peptide receptor 1 (Homo sapiens) (P16066 whole entry, looked up): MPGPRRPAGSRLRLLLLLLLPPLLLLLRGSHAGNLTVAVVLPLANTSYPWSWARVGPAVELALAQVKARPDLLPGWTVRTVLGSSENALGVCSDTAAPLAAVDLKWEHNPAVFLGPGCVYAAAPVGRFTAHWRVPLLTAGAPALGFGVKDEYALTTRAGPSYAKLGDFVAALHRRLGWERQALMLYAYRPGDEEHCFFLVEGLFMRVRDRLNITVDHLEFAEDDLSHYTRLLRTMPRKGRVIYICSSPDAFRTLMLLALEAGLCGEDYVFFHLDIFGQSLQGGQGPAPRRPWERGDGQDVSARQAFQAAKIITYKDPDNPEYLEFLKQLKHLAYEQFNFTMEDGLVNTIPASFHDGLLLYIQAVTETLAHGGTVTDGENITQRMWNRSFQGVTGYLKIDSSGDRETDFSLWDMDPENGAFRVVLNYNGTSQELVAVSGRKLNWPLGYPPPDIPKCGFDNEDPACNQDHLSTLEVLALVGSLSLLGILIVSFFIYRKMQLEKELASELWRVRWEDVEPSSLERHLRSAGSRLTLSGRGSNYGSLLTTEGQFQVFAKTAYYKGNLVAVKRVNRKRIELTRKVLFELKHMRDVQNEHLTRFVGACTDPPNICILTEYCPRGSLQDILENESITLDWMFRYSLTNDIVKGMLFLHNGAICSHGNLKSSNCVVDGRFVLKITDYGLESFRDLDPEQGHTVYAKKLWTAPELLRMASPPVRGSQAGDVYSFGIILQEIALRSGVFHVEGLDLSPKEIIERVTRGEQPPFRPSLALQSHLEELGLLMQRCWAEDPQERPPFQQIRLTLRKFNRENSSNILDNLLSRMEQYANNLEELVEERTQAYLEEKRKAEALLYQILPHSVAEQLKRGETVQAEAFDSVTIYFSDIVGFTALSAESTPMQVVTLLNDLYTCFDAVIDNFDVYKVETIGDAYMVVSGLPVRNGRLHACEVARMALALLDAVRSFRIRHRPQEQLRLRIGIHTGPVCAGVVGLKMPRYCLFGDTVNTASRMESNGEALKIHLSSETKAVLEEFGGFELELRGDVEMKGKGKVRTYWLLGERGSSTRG
How it was run: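 HEK293 cells expressing hNpr1 and GloSensor cGMP luciferase, 1500/well, loaded with 2% GloSensor reagent 2 h, compound 30 min at room temperature; luminescence read before and 20 min after 0.1 nM hNppA stimulation.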

CNCCNS(=O)(=O)c1cccc2cnccc12
inactive: Potency [1] | Potency [2] | max response [3] 18.9% | Potency [4] | Potency [5] | Potency [6] | Potency [7]

CCCCS(=N)(=O)CC[C@H](N)C(=O)O (some centres undefined)
inactive: Potency [1] | Potency [2] | Potency [8] | max response [3] 6.27% | Potency [4] | Potency [5] | Potency [6] | Potency [7]

Nc1ncnc2c1nc(Br)n2C1OC2COP(=O)(O)O[C@@H]2C1O (some centres undefined)
inactive: Potency [1] | Potency [2] | Potency [8] | max response [3] 31.4% | Potency [4] | Potency [5] | Potency [6] | Potency [7]

NOCC(=O)O
inactive: Potency [1] | Potency [8] | max response [3] -2.42% | Potency [4] | Potency [5] | Potency [6] | Potency [7]

CCCc1c(OCCCOc2ccc(OCC(=O)O)cc2)ccc(C(C)=O)c1O
inactive: Potency [1] | Potency [2] | Potency [8] | max response [3] 1.52% | max response [9] -9.62% | Potency [10] | Potency [4] | Potency [5] | Potency [6] | Potency [7]

N[C@H](C(=O)O)[C@H]1C[C@@H]1C(=O)O
inactive: Potency [1] | Potency [2] | max response [3] 18.4% | Potency [4] | Potency [5] | Potency [6] | Potency [7]

N#CC(=C(\N)Sc1ccccc1N)/C(C#N)=C(/N)Sc1ccccc1N
inactive: Potency [1] | Potency [2] | Potency [8] | max response [3] 14.1% | Potency [4] | Potency [5] | Potency [7]
active: Potency [6] 18.5 µM

N#C/C(=C\c1ccc(O)c(O)c1)C(=O)NCCc1ccccc1
inactive: Potency [1] | Potency [2] | Potency [8] | max response [3] 5.86% | Potency [4] | Potency [5] | Potency [6] | Potency [7]

N[C@H](C(=O)O)[C@H](Cc1ccccc1)C(=O)O
inactive: Potency [1] | Potency [2] | Potency [8] | Potency [4] | Potency [5] | Potency [6] | activity change, negative = inhibition [7] -2% [at 1.53 µM]

N[C@@H](CCC(=O)N[C@H](CSN=O)C(=O)NCC(=O)O)C(=O)O
inactive: Potency [1] | Potency [2] | Potency [8] | max response [3] 16.7% | Potency [4] | Potency [5] | Potency [6] | Potency [7]

O=c1cc(-c2ccccc2F)[nH]c2cc3c(cc12)OCO3
inactive: Potency [1] | Potency [2] | Potency [8] | max response [3] 15.8% | Potency [4] | Potency [5] | Potency [6] | Potency [7]

CCCOC(=O)c1c(-c2ccccc2)nc(CC)c(C(=O)SCC)c1CCC
inactive: Potency [1] | Potency [2] | max response [3] 9.8% | Potency [4] | Potency [5] | Potency [6] | Potency [7]

O=C(O)c1ccccc1Nc1cccc(OCc2ccc3ccccc3n2)c1
inactive: Potency [1] | Potency [2] | Potency [8] | max response [3] 1.28% | Potency [4] | Potency [5] | Potency [6] | Potency [7]

Cc1ccccc1/C=C/C1=NCCN1
inactive: Potency [1] | Potency [2] | Potency [8] | Potency [4] | Potency [5] | Potency [6] | Potency [7]

CC(C)[C@H](NC(=O)OCc1ccccc1)C(=O)N[C@H](C=O)Cc1ccccc1 (Cbz-Val-Phe-aldehyde)
inactive: Potency [1] | Potency [2] | Potency [8] | max response [3] 7.9% | Potency [4] | Potency [5] | Potency [6] | Potency [7]

CC(=O)NNC(=O)N1Cc2ccccc2Oc2ccc(Cl)cc21
inactive: Potency [2] | Potency [8] | max response [3] 7.75% | Potency [4] | Potency [5] | Potency [6] | Potency [7]

C[C@@H](NCCc1ccc(O)cc1)[C@@H](O)c1ccc(O)cc1
inactive: Potency [1] | Potency [2] | Potency [8] | Potency [4] | Potency [5] | Potency [11] | Potency [7]

COc1ccc(CCn2nnnc2C2(c3ccc(C)cc3)CC2)cc1
inactive: Potency [2] | Potency [8] | max response [3] 13.1% | Potency [4] | Potency [5] | Potency [6] | Potency [7]

CC(C)(C)NCC(O)COc1cccc2[nH]c(=O)[nH]c12 (centres undefined)
inactive: Potency [1] | Potency [2] | Potency [8] | max response [3] 25.5% | Potency [4] | Potency [5] | Potency [7]
